Assay outcomes as filed in PubChem.
A selection: hits, their analogues and other compounds. The true share with any hit is near 2.1%.
FUS suppressor = rescues growth of FUS-expressing yeast; S. cerevisiae FUS-expressing, growth rescue, OD600, 24 h; Potency, µM (series often up to 76.6 µM), usual class: activators; actives 0.24% (n = 390,000); AID 1347120;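 note: plate controls were DMSO vehicle for no effect and reference control for full effect; nearly all actives have a fitted effect of over 55% in size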
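S. cerevisiae expressing FUS from galactose induction served as the toxicity model. Growth after 24hr at 30C, read as absorbance at 600 nm, indicates suppression of toxicity; compounds dosed at several concentrations.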
aSyn yeast inh = inhibitors of alpha-synuclein toxicity in yeast; Potency, µM (series often up to 46.1 µM), for inactives: at the highest dose growth rescue (activation), actives largely listed as activators; AID 652106; Yeast expressing alpha-synuclein, growth rescue, BacTiter-Glo, 24 h; actives 0.14% (n = 370,000); note: % of control where 0% means no effect; nearly all actives have a fitted effect of over 65% in size
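Galactose-induced alpha-syn yeast (OD600=0.02, raffinose-pregrown) + pinned cpd, 24 hr, 30 deg C; growth by BacTiter-Glo luminescence. Growth restoration scores as activation.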
Abeta yeast res = A-beta toxicity reversal in yeast; yeast expressing A-beta42, growth rescue, OD600, 48 h; response scale: 0% DMSO, 100% iron-clioquinol control; Potency, µM (highest dose often 46.1 µM), hits mostly activators; actives 0.063% (n = 410,000); AID 1347071; note: nearly all actives have a fitted effect of over 55% in size
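Yeast growth medium received pinned compounds, then yeast cells expressing toxic A-beta were added; plates incubated at 30 C for 48 hr. Growth read as absorbance at 600 nm, normalized to DMSO and equimolar FeCl3 plus clioquinol controls.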
TDP43 rescue = rescues yeast growth from TDP-43 toxicity | TDP-43 expressing yeast growth rescue, BacTiter-Glo, 24 h | Potency, µM (series often up to 46.1 µM), without a hit: at the highest dose growth rescue (activation), hits mostly activators | actives 1.8% (n = 410,000) | AID 652104; note: % of control where 0% means no effect; nearly all actives have a fitted effect of over 50% in size
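Readout is BacTiter-Glo luminescence of cell growth, so inhibitors register as activators. TDP-43-expressing yeast at OD600=0.02 in galactose medium, after raffinose pregrowth to mid-log, were incubated with compound for 24 hr at 30 deg C.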
Numbers without * were called inactive; i = inactive; u = inconclusive; x = not tested or not shown. Calls come from the whole dose curve; as a rule, active = well fitted curve in the direction sought with a large enough effect; inconclusive = small, poorly fitted or top-dose-only effect, or another doubt; inactive = no such curve, though single readings can be large; an effect the other way counts as inactive or inconclusive. Potency is the fitted concentration of half-maximal effect.

SMILES | FUS suppressor | aSyn yeast inh | Abeta yeast res | TDP43 rescue
CN(C(=O)c1ccccc1)C(=O)c1ccccc1 | i | -3.3% | i | 5.6%
COc1cccc(NC(=O)c2cc(-c3ccco3)nc3ccccc23)c1 | i | -8.1% | i | -14.4%
Cc1ccccc1NC1=CC(=O)CC(C)(C)C1 | i | -1.5% | i | -14.7%
CC(=O)c1ccc(O)c(CSC2=NCCS2)c1 | i | 1.2% | i | 8.2%
COCCNC(=O)c1ccccc1NC(=O)c1ccccc1SC | i | 6.9% | i | 0.0%
CC(C)Cc1nnc(NC(=O)c2ccc3c(c2)OCCO3)s1 | i | 1.3% | i | 20µM*
Cc1nc(C(=O)Nc2cc(F)cc(Cl)c2)sc1C1(C)CC(c2ccccc2)=NO1 (stereo not drawn) | u | 1.0% | i | 12.6µM*
Cc1cccc(NNC(=S)Nc2c(C)cccc2C)c1 | i | 11.9% | 7.08µM* | u
C=CCC[C@H](CCCCC)OC(=O)/C=C/[C@H](O)[C@@H](O)C[C@H](O)CC=C | i | u | i | 12.6%
CCc1ccc(NC(=O)CSc2nccn2-c2ccc(F)cc2)cc1 | i | x | u | 15.8µM*
COc1ccccc1NC(=O)c1ccc(-c2nn(C)c(=O)c3ccccc23)cc1 | i | 15.7% | i | 15.7%
CCOC(=O)CC[C@@]1(C(=O)OCC)C[C@@H](CC(=O)NCCCN2CCCC2=O)C(=O)N2CCCC=C21 | i | x | x | x
O=C(Nc1ccc2ccccc2c1)NC1CCCCN(Cc2ccc(Cl)cc2)C1=O (stereo not drawn) | i | x | x | x
CCOc1ccc(NS(=O)(=O)c2ccc(NS(=O)(=O)c3ccc(SC)cc3)cc2)cc1 | 28.2µM* | 0.2% | i | -4.2%
CCNC(=O)C1(C)CCN(C(=O)c2ccccc2F)C1 (stereo not drawn) | i | -0.4% | i | 16.9%
Cc1ccc(S(=O)(=O)Nc2ccc3ccccc3c2)cc1 | x | u | i | -53.2%
COc1ccccc1-c1nc(-c2ccncc2)no1 | i | x | i | 11.2µM*
Cc1ccccc1Cn1c(=O)n(CCC(=O)NCc2ccco2)c(=O)c2sccc21 | i | x | i | 7.8%
O=C(c1cc(Cl)cc(Cl)c1)N1CCC(Oc2cccnc2)CC1 | i | x | x | x
COc1ccc(/C=C(/C(=O)Nc2ccccc2C(=O)NC(C)C)c2ccccc2)cc1 | i | -12.6% | i | 20µM*
Cc1c(C)n(C)c2ccc(C(=O)N3CCN(c4ccccn4)CC3)cc12 | i | 5.3% | i | 16.9%
C#CCOc1c(Cl)cc(/C=C2/C(=O)ON=C2C)cc1OC | i | -9.3% | i | 15.8µM*
Cc1c[nH]c2cccc(-c3ccc(Cl)cc3Cl)c12 | i | x | x | x
CCn1c(C)c(C)c2cc(C(=O)N3CCc4ccccc4C3)ccc21 | i | 25.5% | x | 20µM*
Clc1cccc(OCc2nnc(-c3ccccc3Br)o2)c1 | i | u | i | 17.8µM*
SMILES | FUS suppressor | aSyn yeast inh | Abeta yeast res | TDP43 rescue
O=c1c2ccccc2nc(-c2ccccc2)n1O | i | 24.5% | i | -2.1%
Fc1ccc(Sc2cc(Cl)c(-c3ccccc3)nn2)cc1 | i | -0.9% | i | 15.8µM*
CCOC(=O)c1cnc2ccc(OCC)cc2c1N1CCN(C)CC1 | i | -4.1% | i | -2.1%
C[C@H](NS(=O)(=O)OCC(Cl)(Cl)Cl)C1CC1c1ccccc1 (stereo partly drawn) | i | -4.5% | i | 22.4µM*
N#Cc1ncc(Cc2ccccc2)nc1C#N | i | 12.4% | i | 14.1µM*
O=C(COC(=O)/C=C/c1ccco1)NCc1ccc2c(c1)OCO2 | i | -0.7% | i | 15.8µM*
CCOc1ccc(CCNC(=O)c2cnc(C)cn2)cc1OCC | i | 0.9% | i | 26.4%
O=C(COC(=O)/C=C/c1ccccc1Cl)NC1CC1 | u | -6.9% | i | 20.2%
Cc1cccc(C)c1NC(=O)C(c1ccc(C#N)cc1)n1c(=O)c(-c2cc3ccccc3[nH]2)nc2ccccc21 (stereo not drawn) | i | 29.4% | u | 10µM*
CCn1cnc2c1c(=O)n(Cc1cccc(Br)c1)c(=O)n2Cc1ccccc1 | i | -0.4% | i | 22.4µM*
CCOC(=O)Cc1csc(NC(=O)c2ccc3ncsc3c2)n1 | i | -14.7% | i | 14.1µM*
O=C(COC(=O)c1ccc([N+](=O)[O-])o1)Nc1ccc(F)cc1 | i | -7.3% | i | 15.8µM*
Cc1ccccc1-c1nn(-c2ccc(F)cc2F)cc1CNCCCN(C)C | i | 4.0% | i | 5.6%
O=Cc1c(-c2ccc(F)cc2)nc2ccccn12 | i | -12.2% | i | -11.8%
COc1ccc(OCCCn2c(=O)oc3ccc(C)cc32)cc1 | i | x | i | u
O=C1NC[C@H](c2ccccc2)OC(=O)[C@H](Cc2ccc(F)cc2)CC/C=C/C[C@H]1CC(=O)N(CCO)Cc1ccccc1 | 31.6µM* | -1.0% | i | 6.5%
Cc1[nH]c2ccc(C(=O)N3CCN(c4ccccc4F)CC3)cc2c1C | u | x | i | 22.4µM*
COc1cc(OC)c(Nc2ncnc3onc(-c4cccc(Cl)c4)c23)cc1Cl | i | x | i | 5.7%
Cn1cnc2ncnn2c1=S | i | u | i | 11.7%
Cc1ccccc1-c1cc(C(=O)NCc2ccc(OC(F)(F)F)cc2)n(CC2CC(c3cccnc3)=NO2)n1 (stereo not drawn) | 22.4µM* | 16.0% | i | u
CC(C)C[C@@H]1COc2cc(N3CCCC3)ccc2S(=O)(=O)N1C | i | x | x | x
Cc1ccc(C)c(N2CCN(S(=O)(=O)c3ccc(-c4cc(C(F)(F)F)on4)s3)CC2)c1 | i | x | i | 19.2%
Nc1nc(-c2ccc(Br)s2)c(Br)s1 | i | 4.2% | i | 11.2µM*
COc1ccc(C(O)c2nc(-c3ccc(C)c(C)c3)cs2)cc1 (stereo not drawn) | i | 10µM* | i | u
O=C(Nc1ccc2ccccc2c1)C(C1CC1)n1c(=O)c(-c2cc3ccccc3[nH]2)nc2ccccc21 (stereo not drawn) | i | u | i | 0.0%
C=CCn1c(C)cc(C(=O)CSc2nc3ccccc3[nH]2)c1C | i | 18.9% | i | 15.6%
COc1ccc(-c2cc3nc(C)cc(N4CCN(C(=O)c5ccoc5)CC4)n3n2)cc1 | i | -0.7% | i | u
Cc1cccc(C)c1-n1nnnc1C1c2ccccc2C(=O)N1CCc1ccccc1F (stereo not drawn) | i | 7.6% | i | 35.5µM*
